From PubChem BioAssay
DT40 TDP1 CPT = DT40-hTDP1 cell growth loss with CPT; chicken DT40 Tdp1-/-;hTDP1 cells + 20 nM CPT, ATP luminescence, 48 h; Potency, µM (doses to about 46.2 µM), most hits filed as inhibitors; hit rate 12% among 420,000; further: nearly all actives have a fitted effect of over 55% in size
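Cell growth measured by CellTiter-Glo luminescence after a minimum 48 h, 37 C compound exposure with 20 nM CPT in Tdp1-knockout DT40 cells stably expressing hTDP1, seeded 400/well; qHTS titration format.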
TDP1 block = inhibitors of human tyrosyl-DNA phosphodiesterase TDP1. AID 485290. Q9NUW8. recombinant TDP1, AlphaScreen DNA substrate cleavage. hit rate 0.28% among 350,000. Potency, µM (highest dose often 130 µM), most hits filed as inhibitors; further: nearly all actives have a fitted effect of over 40% in size
Target sequence (Q9NUW8 whole entry, looked up): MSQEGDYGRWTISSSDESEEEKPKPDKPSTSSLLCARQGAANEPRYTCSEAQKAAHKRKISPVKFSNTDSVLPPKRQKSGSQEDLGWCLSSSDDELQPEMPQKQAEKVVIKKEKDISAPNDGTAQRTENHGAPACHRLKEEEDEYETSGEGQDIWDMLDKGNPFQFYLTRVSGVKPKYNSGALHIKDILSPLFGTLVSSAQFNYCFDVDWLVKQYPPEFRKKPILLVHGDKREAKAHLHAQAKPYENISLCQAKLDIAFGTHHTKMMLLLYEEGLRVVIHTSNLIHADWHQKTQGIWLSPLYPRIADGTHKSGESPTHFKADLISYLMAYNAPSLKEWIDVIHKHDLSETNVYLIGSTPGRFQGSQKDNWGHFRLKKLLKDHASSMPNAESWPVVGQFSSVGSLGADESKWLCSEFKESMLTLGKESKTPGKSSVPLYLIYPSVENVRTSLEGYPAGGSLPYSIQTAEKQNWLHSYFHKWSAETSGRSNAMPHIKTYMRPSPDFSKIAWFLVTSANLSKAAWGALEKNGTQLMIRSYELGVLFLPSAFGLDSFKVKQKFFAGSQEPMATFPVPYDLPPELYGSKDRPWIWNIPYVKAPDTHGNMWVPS
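AlphaScreen read-out: signal falls as enzyme removes the 3' tyrosine-FITC from a 5'-biotinylated DNA oligo (15 nM, 5 min, RT). Enzyme was E. coli-made recombinant Tdp1 at 1 nM, exposed to compound for 15 min beforehand; beads 10 ug/ml, 10 min.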
IL1B secr inh = inhibitors of inflammasome signaling (IL-1 beta secretion); THP-1 LPS/ATP IL-1B secretion, AlphaLISA, 16 h; active compounds read low; activity change, % at 57.5 µM; hit rate 4.7% among 360,000; AID 743279; in the data active means activity change below about -50%; inconclusive means mostly about -30% to -49%
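THP-1 cells pretreated 1 hr with compounds (up to 57.5 uM final), then stimulated with LPS (250 ng/mL final) plus ATP (1.25 mM final); secreted IL-1B measured by AlphaLISA after 16 hr, decreased signal indicating inhibition.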
DT40 TDP1 no CPT = qHTS for Inhibitors of human tyrosyl-DNA phosphodiesterase 1 (TDP1): qHTS in cells in absence of CPT. DT40 Tdp1-/- hTDP1 cells, no CPT, ATP luminescence, 48 h. Potency, µM (titrated, usually from 46.2 µM), usual class: inhibitors. hit rate 15% among 420,000. AID 686978, 2013; further: nearly all actives have a fitted effect of over 55% in size
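No-CPT arm: Tdp1-/-;hTDP1 DT40 cells (400/well) plus compounds, incubated ≥48 hr at 37 °C. Readout CellTiter-Glo luminescence.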
CtBP-E1A inh = blocks the CtBP interaction with E1A; AlphaScreen GST-E1A/His-CtBP binding, 1536-well; active compounds read low; activity change, % (no concentration beside the values); hit rate 0.49% among 340,000; in the data active means activity change below about -65%; inconclusive means mostly about -30% to -63%
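Steps: dispense buffer (Tris pH 8.0, NaCl 300 mM, TCEP 1 mM, BSA, Tween 20); add 5X protein mix (GST-E1A, His-CtBP, 125 nM each); pin 23 nL compound; 2 h at 37 °C, dark; add 5X beads (50 ug/mL); 1 h; read.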
Six1-Eya2 blk = blocks human Six1 binding to Eya2; activity change, % (test concentration not listed); Q15475+O00167; AlphaScreen GST-Six1/His-Eya2 binding, biochemical; active compounds read low; hit rate 0.56% among 360,000; AID 651725; in the data active means activity change below about -65%; inconclusive means mostly about -30% to -63%
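Homogeneous AlphaScreen proximity assay pairing GST-Six1 with His-tagged Eya2 (added as 5X mix: 250 nM and 500 nM) in 50 mM Tris pH 8.0, 300 mM NaCl, 1 mM TCEP. Glutathione donor and nickel acceptor beads; 1 h, 37 °C, dark.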
Large screens that a line does not name were inactive. Shown are actives, neighbours in structure and some others; about 18% of the full set was active somewhere. Unless noted, the call rests on the fitted dose curve; in most records, active means well fitted curve in the direction sought with a large enough effect; inconclusive means small, poorly fitted or top-dose-only effect, or another doubt; inactive means no such curve, though single readings can be large; an effect the other way counts as inactive or inconclusive.

COC(=O)c1ccc(OCC(=O)N2CCCc3ccccc32)cc1	none
COc1ccc(CNC(=O)C(C#N)c2nc3ccccc3nc2N2CCN(C)CC2)cc1 (centres undefined)	DT40 TDP1 CPT inconclusive, IL1B secr inh -51.7
CCOc1ccc(-c2cc(C(=O)NCc3ccc(OC)cc3)c3c(-c4ccc(F)cc4)[nH]nc3n2)cc1	none (no result: IL1B secr inh, CtBP-E1A inh, Six1-Eya2 blk)
CCCCc1cc(=O)oc2cc(C)c(CN3CCCC3)c(O)c12	DT40 TDP1 no CPT inconclusive (no result: TDP1 block)
O=C(Nc1ccc(S(=O)(=O)N2CCOCC2)cc1)c1ccc(Cl)s1	DT40 TDP1 CPT 23.1µM, DT40 TDP1 no CPT inconclusive
Cc1cc(NC(=O)Nc2cccc(Cl)c2)n(-c2ccccc2)n1	DT40 TDP1 no CPT inconclusive
CCCCc1n(CC(=O)c2ccc(Cl)cc2)c2ccccc2[n+]1C	DT40 TDP1 CPT 6.5µM, IL1B secr inh -68, DT40 TDP1 no CPT 6.5µM
O=C(CN1C(=O)c2ccccc2C1=O)N1CCN(C(=O)c2ccco2)CC1	DT40 TDP1 CPT inconclusive
CCc1nc2c(OCc3ccc(C(=O)OC)cc3)cccn2c1N(C)C(=O)CC(C)C	DT40 TDP1 CPT inconclusive, DT40 TDP1 no CPT inconclusive (no result: TDP1 block)
Cc1cccc(NC(=O)c2cc(-c3ccco3)nc3ccccc23)n1	DT40 TDP1 CPT 20.6µM, DT40 TDP1 no CPT 18.4µM
COc1ccc(-c2nc(CN3CCN(C(=O)c4ccco4)CC3)c(C)o2)c(OC)c1C	DT40 TDP1 CPT inconclusive, DT40 TDP1 no CPT 18.4µM
Cn1nc(C(=O)NCCCN2CCCCC2)c2c1-c1ccccc1SC2	DT40 TDP1 CPT inconclusive, DT40 TDP1 no CPT inconclusive (no result: CtBP-E1A inh)
CCOC(=O)/C(=C\c1ccc([N+](=O)[O-])o1)NC(=O)c1ccccc1	DT40 TDP1 CPT 23µM, DT40 TDP1 no CPT 18µM
COc1ccc(CC(=O)NCCc2ccc(Cl)cc2Cl)cc1	none
O=C(Nc1ccc(-c2cc(C(F)(F)F)nn2-c2ccccc2)cc1)c1cccc(F)c1	DT40 TDP1 CPT inconclusive, DT40 TDP1 no CPT 5.17µM (no result: IL1B secr inh, CtBP-E1A inh, Six1-Eya2 blk)
O=C(C1CCCCC1)N1C[C@H](O)[C@@H](n2cc(C3CC3)nn2)C[C@@H]1c1ccccc1	none (no result: TDP1 block)
CCC1CN(C(=O)N2CCC(C(=O)NCCN(CC)CC)CC2)c2cc(C)ccc2O1 (centres undefined)	none (no result: IL1B secr inh, CtBP-E1A inh, Six1-Eya2 blk)
CCOC(=O)c1c(NC(=O)CSc2ncn[nH]2)sc(C(=O)NC)c1C	none
CCn1c(=O)cc(SCC(=O)N2CCN(C(=O)c3ccco3)CC2)c2ccccc21	IL1B secr inh -51.5, DT40 TDP1 no CPT inconclusive
Cc1ccc(O)c(NC(=O)c2cc(-c3cccs3)on2)c1	IL1B secr inh -67
COc1cccc(C(=O)Nc2cc(-c3ccccc3)nn2-c2ccccc2)c1	DT40 TDP1 CPT inconclusive, DT40 TDP1 no CPT inconclusive (no result: IL1B secr inh, CtBP-E1A inh, Six1-Eya2 blk)
O=C(Nc1cc(Br)ccc1O)c1cnn2c(C(F)F)cc(C3CC3)nc12	DT40 TDP1 no CPT 16µM
CCOC(=O)C(CC)n1cnc2c(nnn2-c2ccc(OC)cc2)c1=O (centres undefined)	none
CCN1CCc2nc3sc(C(=O)c4ccc(F)cc4)c(N)c3cc2C1	DT40 TDP1 CPT inconclusive, DT40 TDP1 no CPT 23µM (no result: IL1B secr inh, CtBP-E1A inh, Six1-Eya2 blk)
CSc1ccc(OC2(C)CCN(Cc3ccc4c(c3)OCCO4)C2)cc1 (centres undefined)	DT40 TDP1 CPT 26µM, DT40 TDP1 no CPT inconclusive (no result: TDP1 block)
O=[N+]([O-])c1cc(-c2cnc3ccccc3n2)ccc1Oc1ccc(Cl)cc1	DT40 TDP1 CPT 18µM, DT40 TDP1 no CPT inconclusive
